# From the supplement of paper PMC3334620
# The full ranking holds about 33,000 sequences; the median of “E-score (-0.5 to 0.5)” is about -0.01, and the highest 2% start at about 0.26. Many of the other results were omitted from the sample, so the highest values are more common in it than they were.
# Biological target: Ste12 (UniProt P13574)
# Experiment: PBM E-score (8-mer binding enrichment) (E-score (-0.5 to 0.5)); higher = stronger / more preferred TF binding
# Conditions: protein concentration: 200 nM; construct: GST-DNA-binding domain
# Outline: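 Yeast transcription factors carrying a GST tag, as full-length proteins or DNA-binding domains, were produced by PURExpress in vitro transcription/translation. About 100-200 nM protein was applied to universal all-10-mer Agilent arrays, double-stranded by primer extension on fresh or once-stripped slides. Bound protein was detected with fluorescent anti-GST, and scans were normalised with masliner. The Universal PBM Analysis Suite gave each ungapped eight-base word, pooled with its reverse complement, an E-score, a modified Wilcoxon-Mann-Whitney statistic.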
# UniProt P13574, sequence (P13574 whole entry): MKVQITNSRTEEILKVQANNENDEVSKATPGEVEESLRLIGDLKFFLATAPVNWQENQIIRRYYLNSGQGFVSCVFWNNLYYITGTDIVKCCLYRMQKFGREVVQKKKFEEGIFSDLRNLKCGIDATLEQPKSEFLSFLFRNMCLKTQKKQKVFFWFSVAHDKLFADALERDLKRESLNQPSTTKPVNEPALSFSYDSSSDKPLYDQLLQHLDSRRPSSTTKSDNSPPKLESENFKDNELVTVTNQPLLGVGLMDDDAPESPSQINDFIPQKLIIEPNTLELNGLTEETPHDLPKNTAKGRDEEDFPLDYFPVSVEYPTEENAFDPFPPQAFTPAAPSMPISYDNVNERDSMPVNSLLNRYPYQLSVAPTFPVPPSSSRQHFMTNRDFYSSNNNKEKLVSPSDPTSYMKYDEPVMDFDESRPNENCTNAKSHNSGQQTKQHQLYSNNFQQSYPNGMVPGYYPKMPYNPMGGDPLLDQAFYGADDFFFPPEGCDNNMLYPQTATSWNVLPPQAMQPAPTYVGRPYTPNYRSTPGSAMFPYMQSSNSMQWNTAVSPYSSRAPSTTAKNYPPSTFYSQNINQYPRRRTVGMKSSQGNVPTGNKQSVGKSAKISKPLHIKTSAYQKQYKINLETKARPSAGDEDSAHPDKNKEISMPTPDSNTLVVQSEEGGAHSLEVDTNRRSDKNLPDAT
row,Sequence,PBM E-score
1,GACCATGC,-0.139
2,ATTTTAAC,0.19
3,GGTCCATA,-0.111
4,ACATCTTA,-0.0589
5,CATTCGAA,0.11
6,CGGAAAAC,0.0342
7,AATGTTTC,0.318
8,CTGGCTAA,-0.0552
9,ACGATGAA,0.274
10,GCGTAAAA,0.163
11,ATTCGCGA,0.0844
12,AAAAATAA,0.229
13,ACTATAAA,0.241
14,CTTTCAAA,0.246
15,GTGTTTAA,0.155
16,GCAGGTAA,0.0649
17,ATCGTCGG,0.00187
18,TCTTCTCA,0.019
19,AAACACTG,0.248
20,CCTTTTCA,-0.0167
21,AGTATACA,-0.108
22,GTGTGAAA,0.307
23,CGCGCGTC,0.0795
24,CCCGGCGG,0.0682
25,AATTAAAC,0.241
26,ACCGTTTC,0.3

row,Sequence,PBM E-score
1,TGTTTTAA,0.364
2,CTACCTTA,-0.00289
3,AGAACAAA,0.312
4,CCAAACGG,-0.0425
5,CATTTTCC,0.123
6,AATAATAC,0.198
7,TAAAACGA,0.134
8,GGTTCATA,-0.0487
9,CATATAAA,0.0963
10,AAAATTGA,0.226
11,ATATGCTC,0.0529
12,AGACGCGG,0.0721
13,TTCTCAAA,0.291
14,ATAGTCTC,0.132
15,GAAAGAAC,-0.00643
16,ACCAGTAC,-0.11
17,TCGTCTCA,0.134
18,AGCGATCG,0.00873
19,TAACATAA,0.275
20,GGATTAAA,0.274
21,GCGTTCTA,-0.0704
22,GTGTAGGA,0.0365
23,ACAAAAAC,0.201
24,ATTACAAC,-0.0498
25,ATGAGGTC,0.0263
26,GCTTGACA,0.0364

row,Sequence,PBM E-score
1,TTATCAAA,0.274
2,GGTTTAAA,0.211
3,CCCTTGCG,-0.0882
4,CAAACGGA,0.0164
5,AAAATTTA,0.085
6,TCCACCCA,-0.0525
7,CAAAGCGA,0.0708
8,ATTTATAC,0.195
9,CGAGCCAG,-0.0693
10,ATACAAAA,0.209
11,CGCCCCAG,0.0509
12,GGCGCTCA,-0.066
13,AGCCTCTC,-0.234
14,ACTACTCA,-0.0467
15,GAAACGTA,0.325
16,AATAAGAT,0.00235
17,GTAACAAA,0.312
18,CCCCTCCA,0.246
19,CAACAACC,0.0311
20,ACAACTCG,0.0864
21,TCACCAAA,0.177
22,AGATTTAA,0.0444
23,CAACTTGA,0.0746
24,ATCTCTTA,0.197
25,GCGACCCC,0.0725
26,CAAAGTAA,0.125

row,Sequence,PBM E-score
1,AAACTGTA,0.135
2,CACAATAG,0.227
3,TAGATCGA,0.0552
4,CTCTTAAG,-0.0926
5,ACCAACAT,0.125
6,GTCGAAAC,0.128
7,CGAAACAA,0.349
8,AAGTTTTC,0.0212
9,ATTGCGAC,0.277
10,TGAAACAA,0.493
11,AGTTTCGC,0.184
12,ACCTTAGT,-0.137
13,ACTTTAAG,0.225
14,TAAAACAA,0.261
15,CTAGTGTA,0.129
16,ACTGGTCC,-0.0777
17,GGTAACCA,-0.12
18,AACATAAG,0.289
19,AAATAAAA,0.291
20,CATAAACC,0.0477
21,GTTGGTCA,0.121
22,AAACATTA,0.207
23,TATTGAAA,0.304
24,ACTTACCT,-0.0503
25,CAGGTAAA,0.248
26,ACCTGCCA,-0.121

row,Sequence,PBM E-score
1,AAGTTTTG,0.116
2,ACATAGCA,-0.115
3,ACTATTAC,0.0443
4,ACTAAAAC,0.272
5,AAAACAGC,0.127
6,ATTAAATG,0.19
7,CACCCAAC,-0.0687
8,ACGCGAGC,-0.151
9,GGATAAAC,0.135
10,TGATTAAA,0.158
11,AAGTAACT,0.0625
12,AACCAATA,0.195
13,CTAAAATA,0.181
14,AGATGAAC,0.098
15,AAGTTTCC,0.11
16,AAAAACCG,0.178
17,AAATTAGA,0.283
18,ATTTTATA,0.199
19,CACTGCAC,-0.14
20,ACCCCGCC,0.41
21,AATCTTAT,0.0186
22,GCAATAAA,0.279
23,AACAAAAC,0.236
24,GATGGGCA,-0.0542
25,AATTAGTA,0.263
26,GGCTTAGA,-0.0335

row,Sequence,PBM E-score
1,GCTGAAGC,-0.0602
2,ATTTGCGG,0.148
3,GAGATGAA,0.156
4,CGATACAA,0.0267
5,CTTTTTAA,0.104
6,CGATGTGA,0.046
7,ACCGTCTG,-0.00201
8,TAATTCTA,0.267
9,ATGTTTTA,0.374
10,AAGAGCTT,-0.0673
11,AGTAAAAA,0.214
12,AATAGTCA,-0.0559
13,GCTCGCCA,-0.0532
14,CGAGGTAC,-0.0522
15,CCTCTACG,-0.283
16,CCTCTAGA,-0.134
17,AAATTGTT,0.186
18,GTTCCGAA,0.137
19,GTTTCACA,0.447
20,AAACAAGT,0.149
21,AAACAACA,0.287
22,CTCCCAGA,-0.165
23,TAAAAAAA,0.313
24,ACCCCTCC,0.229
25,GAAATTAA,0.294
26,ACTGAGGG,-0.101

row,Sequence,PBM E-score
1,TCCGACGA,-0.109
2,CTATCAAA,0.186
3,TCATAAAA,0.231
4,AACTGTAA,0.328
5,CGATGAAA,0.289
6,AACTCAAA,0.266
7,CATTGTGG,0.0722
8,CTAGGGCA,-0.159
9,AAAAGTGT,0.0304
10,CCGAAACG,0.152
11,ACTGTGAT,-0.0243
12,GCGTTTAC,-0.0566
13,AGAAAACA,0.152
14,CAAATAAG,0.0883
15,ATCTAAAT,0.172
16,AGGGTCTC,-0.153
17,ATATATAC,0.271
18,CTCGCAGC,0.0324
19,ATATAAAA,0.307
20,CGTTTCGC,0.296
21,CTGTAACA,0.268
